The source made the active and inactive calls. How the source made its calls: active means hit-call score of the fitted dose curve at least 0.9, where 1 is the maximum; inactive means score below 0.9.

Read-out in experiment [1]: flavin-containing dimethylaniline monooxygenases 3 (FMO3), FMO3 (gene 2328)
The experiment in a line: LTEA_HepaRG_FMO3: Life Technologies and Expression Analysis (LTEA) Assay for flavin-containing dimethylaniline monooxygenases 3 (FMO3) using HepaRG (AID 2283453).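 On AC50: FMO3 transcript by TaqMan qRT-PCR normalized to ACTB GAPDH and POLR2A.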 The following applies: mRNA level, 48 h; actives raise or lower the signal. Summed up: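 Eight-point concentration-response in serum-free HepaRG cultures (top 100 uM, 0.5% DMSO, 48 h). Read-out: FMO3 mRNA level normalized to three endogenous control genes, fitted bidirectionally versus vehicle.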

Read-out in experiment [2]: CFLAR gene, CFLAR (gene 8837)
Description: LTEA_HepaRG_CFLAR: Life Technologies and Expression Analysis (LTEA) Assay for CFLAR gene using HepaRG (AID 2283455). The settings on record: mRNA level, 48 h; actives raise or lower the signal. Summed up:
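Gain- or loss-of-signal changes in CFLAR transcript were fitted bidirectionally relative to 0.5% DMSO. Cells (HepaRG, duplicate wells) were dosed for 48 h across eight half-log concentrations topping at 100 uM; quantitation by TaqMan qRT-PCR.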

Read-out in experiment [3]: Forkhead box O1 (FOXO1), FOXO1 (gene 2308)
Description: LTEA_HepaRG_FOXO1: Life Technologies and Expression Analysis (LTEA) Assay for Forkhead box O1 (FOXO1) using HepaRG (AID 2283456). The settings on record: mRNA level, 48 h; actives raise or lower the signal. Summed up:
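Using one lot of HepaRG hepatic cells kept in 0.5% DMSO, the team applied test chemicals in duplicate, half-log dilutions from 100 uM, for 48 h. Expression, normalised to ACTB/GAPDH/POLR2A, was compared with vehicle in either direction.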

Read-out in experiment [4]: growth arrest and DNA damage 45 (GADD45A), GADD45A (gene 1647)
Description: LTEA_HepaRG_GADD45A: Life Technologies and Expression Analysis (LTEA) Assay for growth arrest and DNA damage 45 (GADD45A) using HepaRG (AID 2283458). The settings on record: mRNA level, 48 h; actives raise or lower the signal. Summed up: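 HepaRG, 48 h exposure, 8 conc. (top 100 uM, half-log steps), 0.5% DMSO vehicle, duplicates. Read-out: qRT-PCR mRNA level, housekeeping-normalized (ACTB/GAPDH/POLR2A). Curves fit bidirectionally vs DMSO baseline.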

Read-out in experiment [5]: Forkhead box O3 (FOXO3), FOXO3 (gene 2309)
Description: LTEA_HepaRG_FOXO3: Life Technologies and Expression Analysis (LTEA) Assay for Forkhead box O3 (FOXO3) using HepaRG (AID 2283459). The settings on record: mRNA level, 48 h; actives raise or lower the signal. Summed up: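 Gene-expression endpoint: FOXO3 transcript level by qRT-PCR in HepaRG cultures treated 48 h with chemicals up to 100 uM (half-log, 0.5% DMSO vehicle).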

Read-out in experiment [6]: ABC Transporter (ABCB1), ABCB1 (gene 5243)
The experiment in a line: LTEA_HepaRG_ABCB1: Life Technologies and Expression Analysis (LTEA) Assay for ABC Transporter (ABCB1) using HepaRG (AID 2283460). The settings on record: mRNA level, 48 h; actives raise or lower the signal. Summed up: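 Human liver HepaRG line treated 48 h with up to 100 uM compound (eight half-log points, 0.5% DMSO); ABCB1 mRNA change fitted bidirectionally against DMSO controls.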

Read-out in experiment [7]: growth arrest and DNA damage 45 (GADD45B), GADD45B (gene 4616)
The experiment in a line: LTEA_HepaRG_GADD45B: Life Technologies and Expression Analysis (LTEA) Assay for growth arrest and DNA damage 45 (GADD45B) using HepaRG (AID 2283461). The settings on record: mRNA level, 48 h; actives raise or lower the signal. Summed up:
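Values are bidirectional concentration-response fits against 0.5% DMSO controls. Underlying data: qRT-PCR mRNA levels in human HepaRG liver cells treated 48 h in serum-free induction medium, eight concentrations topping at 100 uM.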

Read-out in experiment [8]: ABC Transporter (ABCC3), ABCC3 (gene 8714)
The experiment in a line: LTEA_HepaRG_ABCC3: Life Technologies and Expression Analysis (LTEA) Assay for ABC Transporter (ABCC3) using HepaRG (AID 2283462). The settings on record: mRNA level, 48 h; actives raise or lower the signal. Summed up:
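Differentiated HepaRG liver cells receive test chemicals at eight concentrations (max 100 uM) for 48 h. Expression of ABCC3 is quantified by qRT-PCR against ACTB, GAPDH and POLR2A, and activity is fitted in both directions against the DMSO control.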

Read-out in experiment [9]: Cytochrome P450 (CYP1A1), CYP1A1 (gene 1543)
The experiment in a line: LTEA_HepaRG_CYP1A1: Life Technologies and Expression Analysis (LTEA) Assay for Cytochrome P450 (CYP1A1) using HepaRG (AID 2283454). The following applies: mRNA level, 48 h; actives raise or lower the signal. Summed up: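 Induction of CYP1A1 mRNA in a human hepatic cell line was measured 48 h after dosing, with 1 mM phenobarbital as induction positive control and 0.5% DMSO vehicle as baseline for bidirectional curve fitting.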

A short description of experiment [10]: CEETOX_H295R_TESTO: CeeTox H295R High-throughput Steroidogenesis Assay for Testosterone (TESTO) (AID 2283457). The following applies: actives raise or lower the signal. Summed up:
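Testosterone synthesis is assessed in human adrenocortical H295R cells after 48 h of chemical exposure, using HPLC-MS/MS of extracted medium. Activity is fitted in both directions against DMSO control.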

In the case of `CC(C)=CCC/C(C)=C\CO`, the outcome in experiment [1], in experiment [2], in experiment [3], in experiment [4], in experiment [5] and in [6] was inactive. The compound was called inactive in experiment [7] and in [8].
Regarding `O=C1CCCCCN1`, the call in experiment [1], in [9], in experiment [2], in experiment [3], in experiment [4] and in experiment [5] was inactive. In addition, the call in [6], in experiment [7] and in experiment [8] was inactive.
For the compound `CCCC(=O)OCC`, the call in [1], in experiment [2], in experiment [3], in experiment [4], in [5] and in experiment [6] was inactive. Moreover, the result in experiment [7] and in experiment [8] was inactive. Also, the AC50 (commonly the concentration at which the activity in the assay is half-maximal) in experiment [9] is 50 µM (active).
Regarding `Cn1c(=O)cc(Oc2ccc(F)cc2F)c2cnc(NCC(C)(C)O)nc21`, the outcome in experiment [1], in experiment [2], in experiment [3], in [4], in [5] and in experiment [6] was inactive. Further, the compound was called inactive in experiment [7] and in experiment [8]. Moreover, in [9], the AC50 was 11.9 µM (active).
For the compound `Cc1ccc(O)cc1`, the outcome in experiment [1], in experiment [2], in [3], in experiment [10], in [4] and in [5] was inactive. Also, the call in [6], in [7] and in [8] was inactive.
Turning to `Cc1ccc(S(=O)(=O)O)cc1C`, the call in experiment [1], in experiment [2], in experiment [3], in experiment [4], in [5] and in [6] was inactive. For the same compound, the call in experiment [7] and in experiment [8] was inactive. The AC50 in experiment [9] is 74.3 µM (active).
On to `CCN(C(=O)c1cc(C)cc(OC[C@H](C)Nc2ccncc2)c1)C(C)C`, for which the AC50 in experiment [1] was 50.7 µM (active); in experiment [9] it was 19.5 µM (active); in experiment [4], 0.232 µM (active); in experiment [8], 33.8 µM (active). Besides, the outcome in [2], in [3], in [5], in experiment [6] and in [7] was inactive.
`CCC(C)(C)C(=O)O[C@H]1C[C@@H](C)C=C2C=C[C@H](C)[C@H](CC[C@@H]3C[C@@H](O)CC(=O)O3)[C@H]21`: the compound was classed as inactive in [1], in experiment [2], in experiment [3], in experiment [4], in experiment [5] and in [7]. The compound was classed as inactive in experiment [8]. Besides, in experiment [6], the half-maximal activity concentration (AC50) was 31.7 µM (active).
Take `Clc1nc(Cl)c(Cl)c(Cl)c1Cl`: the compound was classed as inactive in [1], in [2], in experiment [3], in experiment [4], in [5] and in [6]. In addition, the call in [7] and in experiment [8] was inactive. Further, the AC50 in experiment [9] was 74.4 µM (active).
On to `C1=CCCC=CCCC=CCC1`, for which the outcome in experiment [1], in [9], in [2], in [3], in experiment [4] and in experiment [5] was inactive. Further, the compound was called inactive in [6], in [7] and in experiment [8].
For `CCOCCOCCOCCO`, the call in [1], in [9], in experiment [2], in experiment [3], in experiment [4] and in experiment [5] was inactive. The compound was called inactive in experiment [6], in [7] and in experiment [8].
Consider `CC1=CC(=O)CC(C)(C)C1`, for which the compound was called inactive in experiment [1], in experiment [9], in [2], in experiment [3], in experiment [4] and in experiment [5]. The call in [6], in [7] and in [8] was inactive.
On to `CC(C)=CCCC(C)=CC=O`, for which the compound was called inactive in experiment [1], in experiment [2], in [3], in experiment [4], in experiment [5] and in [6]. Also, the compound was classed as inactive in experiment [7] and in [8]. Also, in experiment [9], the AC50 was 63.9 µM (active).
Take `CC(C)(O)c1coc(S(=O)(=O)NC(=O)Nc2c3c(cc4c2CCC4)CCC3)c1`: the result in [1], in [2], in experiment [3], in [4], in experiment [5] and in experiment [6] was inactive. Also, the outcome in [7] and in experiment [8] was inactive. Also, the AC50 in experiment [9] is 50 µM (active).
Take `CC(C)CCO`: the result in [1], in experiment [9], in experiment [2], in [3], in experiment [4] and in [5] was inactive. Also, the compound was classed as inactive in experiment [6], in experiment [7] and in experiment [8].
In the case of `CCCCCCCCO`, the compound was called inactive in [1], in experiment [9], in experiment [2], in experiment [3], in experiment [4] and in experiment [5]. Further, the outcome in experiment [6], in experiment [7] and in experiment [8] was inactive.
On to `CC(C)c1cccc(C(C)C)c1N1C(=O)c2ccc(O)cc2C1=O`, for which the AC50 in experiment [1] is 84.1 µM (active); in experiment [9], 63.1 µM (active); in [3] it was 83.9 µM (active); in experiment [5], 80.4 µM (active); in experiment [6], 23.9 µM (active); in experiment [8], 84.3 µM (active). For the same compound, the compound was classed as inactive in [2], in experiment [4] and in experiment [7].
Regarding `CC1(C)C(=O)N(Br)C(=O)N1Br`, the compound was classed as inactive in experiment [1], in [2], in [3], in experiment [4], in experiment [5] and in [6]. Further, the compound was classed as inactive in experiment [7] and in experiment [8]. Moreover, the AC50 in [9] was 36.8 µM (active).
For `CC[C@H](C)C(=O)O[C@H]1C[C@@H](C)C=C2C=C[C@H](C)[C@H](CC[C@@H]3C[C@@H](O)CC(=O)O3)[C@H]21`, the compound was called inactive in experiment [1], in experiment [2], in experiment [3], in experiment [4], in experiment [5] and in experiment [7]. Further, the result in [8] was inactive. For the same compound, the AC50 in experiment [9] was 24.4 µM (active); in experiment [6], 12.7 µM (active).
`O=C(O)CC(O)C(=O)O` (centres undefined): the compound was classed as inactive in experiment [1], in [2], in experiment [3], in experiment [4], in experiment [5] and in experiment [6]. The compound was called inactive in experiment [7] and in [8]. Also, the AC50 in experiment [9] is 77.9 µM (active).
On to `CC(C)CC(C)(O)C#CC(C)(O)CC(C)C` (centres undefined), for which the result in experiment [1], in experiment [2], in experiment [3], in experiment [4], in experiment [5] and in experiment [7] was inactive. Besides, the outcome in [8] was inactive. Also, the AC50 in experiment [9] is 50 µM (active); in experiment [6], 16.7 µM (active).
For `CC(C)=CCC/C(C)=C/CO`, the outcome in experiment [1], in experiment [2], in experiment [3], in experiment [4], in [5] and in [6] was inactive. The result in experiment [7] and in experiment [8] was inactive.
Regarding `COc1ccc2sc(C(=O)Nc3nnn[nH]3)c(OC(C)C)c2c1`, the AC50 in experiment [1] is 10.9 µM (active); in [9], 35.3 µM (active); in [2], 25.2 µM (active); in [3], 19.9 µM (active); in [4] it was 31.4 µM (active); in [5] it was 23.6 µM (active). Further, the AC50 in experiment [7] is 43.9 µM (active); in [8] it was 24.4 µM (active). The compound was classed as inactive in experiment [6].
